Screens: PubChem, National Center for Advancing Translational Sciences (NCATS)
DT40 TDP1 no CPT – qHTS for Inhibitors of human tyrosyl-DNA phosphodiesterase 1 (TDP1): qHTS in cells in absence of CPT; Potency, µM (top dose mostly 46.2 µM), actives largely listed as inhibitors; 420,000 compounds, 15% hits; DT40 Tdp1-/- hTDP1 cells, no CPT, ATP luminescence, 48 h; AID 686978, 2013; note: nearly all actives have a fitted effect of over 55% in size
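Chicken DT40 Tdp1-/- cells complemented with human TDP1, screened without camptothecin (DMSO vehicle only), 400 cells/well. Compounds pin-transferred, cells incubated at 37 °C for at least 48 hr. Growth read as ATP-dependent luminescence (CellTiter-Glo, 30 min at RT).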
ALOX12 inh – inhibitors of human 12S-lipoxygenase ALOX12 | Potency, µM (top dose mostly 108 µM), most hits filed as inhibitors | 580,000 compounds, 1.1% hits | purified 12hLO, xylenol orange hydroperoxide absorbance | P18054
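Purified human 12hLO at 150 nM in 25 mM Hepes, 0.01% Triton X-100, pH 7.0, preincubated 15 min at room temperature with compound. Reaction started with 40 uM arachidonic acid, 30 min at room temperature. Hydroperoxide measured by Fe-xylenol orange, 573/405 nm absorbance ratio.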
VP16 counter – counter-screen for ROR gamma inhibitors: Gal4-VP16 reporter. AID 2546. Potency, µM (doses to about 53.6 µM), hits mostly inhibitors. Drosophila S2 Gal4-VP16 UAS-luciferase, luminescence, 20 h. 310,000 compounds, 3.5% hits;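 note: Gal4-VP16 expression switched on by copper sulfate through the metallothionein promoter; nearly all actives have a fitted effect of over 50% in size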
TDP1 cell CPT – growth inhibition of DT40 Tdp1-/-;hTDP1 cells with camptothecin (screen for TDP1 inhibitors). 420,000 compounds, 12% hits. Potency, µM (highest dose often 46.2 µM), most hits filed as inhibitors. chicken DT40 Tdp1-/-;hTDP1 cells + 20 nM CPT, ATP luminescence, 48 h; note: nearly all actives have a fitted effect of over 55% in size
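Chicken DT40 Tdp1-/- cells complemented with human TDP1, 400 cells/well, exposed to compounds plus 20 nM camptothecin for at least 48 h at 37 C; viability read as ATP content by CellTiter-Glo luminescence.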
ELG1 DNA repair – inhibitors of ELG1-dependent DNA repair in HEK293T cells; HEK293T ELG1-luciferase reporter, luminescence, 16 h; DNA damage induced by 5-fluorouridine; Potency, µM (doses to about 46.1 µM), usual class: inhibitors; 330,000 compounds, 2.3% hits; note: nearly all actives have a fitted effect of over 55% in size
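HEK293T cells expressing luciferase-tagged ELG1 (2,000/well) received 5-Fluorouridine plus compound or DMSO for 16 hr at 37 °C. Luciferase was read by ONE-Glo luminescence after 30 min at room temperature.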
RORg inh – inhibitors of mouse ROR gamma transcriptional activity; P51450; Drosophila S2 Gal4-RORgamma UAS-luciferase reporter, 20 h; Potency, µM (highest dose often 53.6 µM), usual class: inhibitors; 310,000 compounds, 5.4% hits; note: nearly all actives have a fitted effect of over 60% in size
Target sequence (P51450 whole entry, looked up, the tested form may be a part): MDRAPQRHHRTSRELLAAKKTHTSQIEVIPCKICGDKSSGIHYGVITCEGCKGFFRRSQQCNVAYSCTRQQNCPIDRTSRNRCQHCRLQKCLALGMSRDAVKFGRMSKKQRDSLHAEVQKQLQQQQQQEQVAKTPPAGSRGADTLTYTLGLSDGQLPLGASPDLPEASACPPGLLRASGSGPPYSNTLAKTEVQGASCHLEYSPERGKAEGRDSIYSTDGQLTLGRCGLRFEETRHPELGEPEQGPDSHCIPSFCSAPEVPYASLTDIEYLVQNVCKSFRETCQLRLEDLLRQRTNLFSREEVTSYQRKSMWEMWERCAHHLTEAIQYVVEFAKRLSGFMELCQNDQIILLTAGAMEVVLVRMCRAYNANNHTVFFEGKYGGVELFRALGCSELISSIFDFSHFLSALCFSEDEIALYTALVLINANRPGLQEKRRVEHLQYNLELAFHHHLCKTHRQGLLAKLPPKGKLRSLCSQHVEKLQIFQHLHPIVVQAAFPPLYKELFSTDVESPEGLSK
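Compounds are pin-transferred onto Drosophila Schneider cells expressing a copper-inducible Gal4–ROR gamma transactivation domain fusion. After 1 hr, copper sulfate is added to 700 uM final; luciferase is read 20 hr later.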
Of the large screens only hits and unclear results are named; the others gave an inactive call. Hits are enriched below; roughly 15% of the tested compounds scored in any of these assays. Calls come from the whole dose curve; as a rule, active = well fitted curve in the direction sought with a large enough effect; inconclusive = small, poorly fitted or top-dose-only effect, or another doubt; inactive = no such curve, though single readings can be large; an effect the other way counts as inactive or inconclusive.

COc1cccc(CNC(=O)CCC2CCCN(C/C=C/c3ccccc3OC)C2)c1 (configuration not stated)	DT40 TDP1 no CPT 23.1µM, TDP1 cell CPT inconclusive
Cc1cc(OCCCn2ccnc2)cc(C(C)C)c1	ALOX12 inh inconclusive, RORg inh 32µM
CCCCNC(=O)C[C@@H]1C[C@@]2(C(=O)OC)CC(C)(C)CC=C2N(CCc2ccc(OC)c(OC)c2)C1=O	DT40 TDP1 no CPT inconclusive, TDP1 cell CPT inconclusive (no result: VP16 counter, ELG1 DNA repair, RORg inh)
O=C(CCS(=O)(=O)c1ccc(Cl)cc1)Nc1nnc(-c2cccs2)o1	DT40 TDP1 no CPT 16.4µM, TDP1 cell CPT 16.4µM (no result: VP16 counter, RORg inh)
COc1ccc(C(CCN2CCCC(C)C2)c2c(OC)cc(OC)c3c(-c4ccccc4)cc(=O)oc23)cc1 (configuration not stated)	DT40 TDP1 no CPT 2.9µM, ALOX12 inh inconclusive, TDP1 cell CPT 3.3µM, RORg inh inconclusive
CC(=O)Nc1nc2n(n1)C(c1ccc(F)cc1)C=C(c1ccc(Cl)cc1)N2 (configuration not stated)	DT40 TDP1 no CPT inconclusive, TDP1 cell CPT inconclusive (no result: VP16 counter, ELG1 DNA repair, RORg inh)
Cc1ccc(C)c(SCC(=O)Nc2cccc(S(=O)(=O)NC3=NCCCCC3)c2)c1	DT40 TDP1 no CPT inconclusive, ELG1 DNA repair inconclusive
COc1ccc(-n2nc3cc(C)c(N)cc3n2)cc1Cl	ALOX12 inh 8.9µM, ELG1 DNA repair inconclusive
Cc1ccc(S(=O)(=O)N2CCN(C(=O)c3ccccc3OCc3c(C)noc3C)CC2)cc1	DT40 TDP1 no CPT inconclusive, TDP1 cell CPT 18µM (no result: VP16 counter, RORg inh)
COc1ccccc1-c1nc(C#N)c(N2CCN(C(=O)c3ccccc3)CC2)o1	none (no result: DT40 TDP1 no CPT, VP16 counter, TDP1 cell CPT, ELG1 DNA repair, RORg inh)
CC(CNC(=O)CCc1nnc2n(CCc3ccccc3)c(=O)c3ccccc3n12)c1ccccc1 (configuration not stated)	none (no result: DT40 TDP1 no CPT, VP16 counter, TDP1 cell CPT, ELG1 DNA repair, RORg inh)
CC(=O)Nc1cccc(-c2ccnc3c2CC(C)(C(=O)NCc2cccc(Cl)c2)O3)c1 (configuration not stated)	DT40 TDP1 no CPT 4.1µM, TDP1 cell CPT 3.7µM (no result: VP16 counter, ELG1 DNA repair, RORg inh)
COCCN1C(=O)COc2ccccc2C1C(=O)NCc1ccccc1 (configuration not stated)	none (no result: VP16 counter, ELG1 DNA repair, RORg inh)
COc1ccc(C(=O)NCC(=O)OCc2cccc(Br)c2)cc1	none
Cc1cccc(NC(=O)c2cnn3ccccc23)c1C	DT40 TDP1 no CPT 2.1µM, TDP1 cell CPT 1.6µM, ELG1 DNA repair inconclusive
Cc1cc(CNC(=O)c2ccc3c(c2)OCO3)c2ccccc2n1	DT40 TDP1 no CPT 4.6µM, ALOX12 inh inconclusive, TDP1 cell CPT 7.3µM, ELG1 DNA repair inconclusive
COc1nccc(N2CCC(CC(=O)N3CCN(CCC#N)CC3)CC2)n1	none (no result: DT40 TDP1 no CPT, VP16 counter, TDP1 cell CPT, ELG1 DNA repair, RORg inh)
Cc1ccc(SCC(=O)N(Cc2nc(-c3ccccc3)no2)C(C)C)cc1	DT40 TDP1 no CPT inconclusive, TDP1 cell CPT 18µM
O=C(c1ccc(F)cc1)N1CCC2(CN[S+](=O)([O-])c3cccnc3O2)C1 (configuration not stated)	none (no result: DT40 TDP1 no CPT, VP16 counter, TDP1 cell CPT, ELG1 DNA repair, RORg inh)
Cc1nnc(SCC(=O)N2CCCC(C(=O)c3ccc(Cl)cc3)C2)o1 (configuration not stated)	none
CCN(c1ccccc1)S(=O)(=O)c1ccc2[nH]cc(C(=O)NC3CCCCC3)c(=O)c2c1	DT40 TDP1 no CPT 14.6µM, ALOX12 inh inconclusive, TDP1 cell CPT inconclusive (no result: VP16 counter, ELG1 DNA repair, RORg inh)
COc1ccc(C(=O)CC(=O)C(=O)Nc2cc(OC)ccc2OC)cc1	DT40 TDP1 no CPT inconclusive, RORg inh inconclusive
COc1ccc(-c2cn3c(n2)sc2cc(C(=O)NCCCc4ccccc4)ccc23)cc1	ALOX12 inh inconclusive (no result: VP16 counter, ELG1 DNA repair, RORg inh)
CCC(=O)Nc1cccc(C2OC(=O)N(Cc3ccc(C)cc3)C2C(=O)NCC2CC2)c1 (configuration not stated)	none (no result: DT40 TDP1 no CPT, VP16 counter, TDP1 cell CPT, ELG1 DNA repair, RORg inh)
COc1ccc(CNCCC(c2ccc(C)cc2)c2ccco2)cc1 (configuration not stated)	DT40 TDP1 no CPT 7.3µM, ALOX12 inh inconclusive, TDP1 cell CPT 12µM (no result: VP16 counter, ELG1 DNA repair, RORg inh)
Cc1ccc2[nH]c(=O)c3cc(C(=O)N(C)Cc4ccco4)sc3c2c1	DT40 TDP1 no CPT inconclusive, ALOX12 inh inconclusive, TDP1 cell CPT inconclusive, ELG1 DNA repair inconclusive
CSCc1ccc(N2CCC(C(C)N3CCCC3)CC2)nc1 (configuration not stated)	none (no result: DT40 TDP1 no CPT, VP16 counter, TDP1 cell CPT, ELG1 DNA repair, RORg inh)
Cc1ccc(S(=O)(=O)CCC(=O)Nc2nnc(-c3cccs3)o2)cc1	DT40 TDP1 no CPT 16.4µM, TDP1 cell CPT inconclusive (no result: VP16 counter, RORg inh)
O=C(C[n+]1cc(-c2ccccc2)n2c1CCC2)N1c2ccccc2Sc2ccccc21	DT40 TDP1 no CPT 2.6µM, ALOX12 inh inconclusive, TDP1 cell CPT 5.2µM
